# Screening results: PubChem, several laboratories
# INS promoter inh – TRM-6 insulin promoter activity inhibition; TRM-6 cells (human fetal islet line), insulin promoter-eGFP reporter, imaging; reporter expression induced with tamoxifen; AID 1273; 130,000 tested, 0.9% active; inhibition, % at 2 µM;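 active means inhibition above the mean plus 3 SD, with well images judged a real hit on visual review, cut at about 60% in these data, passing the limit was not always enough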
# Lmaj promast – Leishmania major promastigote growth inhibition | Leishmania major promastigotes, resazurin fluorescence viability | inhibition, % at 10 µM | 200,000 tested, 9% active | AID 1063; in the data active means inhibition above about 50%;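 further: promastigotes grown with compound for 44 hours at 28 °C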
# Autophagy HCS – alters autophagy in cells; MEF GFP-LC3 puncta imaging; test concentration mostly 10 µM; calls only at 10 µM (by protocol); 190,000 tested, 0.98% active;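 active means percentage of spot-positive cells more than 3 SD above its plate mean, without a fluorescence outlier flag or 80% toxicity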;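 further: spot-positive cell cutoff set from DMSO-treated cells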
# Insulin prom up – MIN6 insulin promoter up-regulation | z-score at 5 µM | MIN6 insulin promoter-GFP reporter, high-content imaging; stronger effect = higher value | 190,000 tested, 0.3% active;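 active means z-score above 3 at 5 µM with at least 500 cells counted in the well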
# WT yeast gro inh – growth inhibition of WT yeast, mitochondrial fusion screen; mitochondrial fusion phenotypic screen, WT strain; inhibition, % at 10 µM; 190,000 tested, 2.1% active; in the data active means inhibition above about 58%; tested in S. cerevisiae
# Starred values were filed as active, the others as inactive; i = inactive; . = no result shown; + = active, no number. Hits are enriched below; roughly 11% of the tested compounds scored in any of these assays.
SMILES,INS promoter inh,Lmaj promast,Autophagy HCS,Insulin prom up,WT yeast gro inh
CCOC(=O)C1CCN(Cc2nc3ccc(Cl)cc3n2CCO)CC1,.,20,i,-0.29,-4
COc1cc(SC)ccc1C(=O)Nc1c(Cl)cncc1Cl,11,95*,i,-0.53,15
Cc1ccc(NC(=S)NC2CC3CCCC(C2)N3Cc2cccs2)cc1 (configuration not stated),.,92*,i,-1.6,-8
COc1cc(OC)cc(C(=O)NC(=S)Nc2cccnc2)c1,7,-3,i,0.45,-8
CCC(=O)c1ccc(OCC(O)CN(C)C2CCCCC2)cc1 (configuration not stated),31,92*,i,.,15
COc1ccc(OC)c2[nH]c(=O)c(CCNC(=O)c3ccc(S(=O)(=O)N4CCCCC4)cc3)cc12,.,13,i,0.19,4
CCOc1ccc(Br)cc1CC(=O)O,81*,-2,i,.,-10
CCCC1CC(CSC(=N)N)OC1=O (configuration not stated),-22,-8,i,0.04,-14
COCCCN(C(=S)NC(=O)c1ccc(C(C)(C)C)cc1)c1c(N)n(Cc2ccccc2)c(=O)[nH]c1=O,43,-5,i,1.4,4
COc1ccccc1NC(=O)N1C2CCCC1CC(NC(=O)c1ccccc1)C2 (configuration not stated),.,-5,i,-0.29,8
CC(C)C(=O)Nc1cc(S(=O)(=O)Nc2cccc(Cl)c2)ccc1Cl,.,4,i,1.1,32
c1coc(CNc2nc(N3CCCCC3)nc3ccccc23)c1,-16,96*,i,-1.9,-6
COc1cc(CNC2CCCC2)cc(Cl)c1OCc1ccc(F)cc1,-29,101*,i,-0.19,37
O=C(NC(=S)Nc1cccc(CO)c1)c1ccc(-c2ccccc2)cc1,36,57*,i,0.14,10
CCCc1[nH]nc2c1C(c1ccc(OC)cc1OC)C(C#N)=C(N)O2 (configuration not stated),-31,25,i,0.25,13
c1ccc(-c2ccccc2OCCCN2CCCCCC2)cc1,.,98*,i,-2,14
Cc1nc(-n2ncc(C#N)c2N)c2c3c(sc2n1)CCC3,42,3,i,.,-4
CC(C)(C)c1ccc(OCCC(=O)NC2=NCCS2)cc1,38,0,i,-0.02,76*
Cn1c(CNC(=O)Cc2ccc3c(c2)OCO3)nnc1SCc1ccccc1,-127,-1,i,-0.17,17
Cc1ccc(NC(NC(=O)c2cccs2)C(Cl)(Cl)Cl)cc1C (configuration not stated),12,25,i,0.43,37
Cn1c(C(=O)O)c(CC(=O)N2CCC(Cc3ccccc3)CC2)c2ccccc21,14,-6,i,0.04,-10
CCN(CC)c1ccc(/C=C/c2cc(-c3ccccc3)c3ccccc3n2)cc1,.,.,.,15*,.
Cc1[nH]c2ccccc2c1C(C[N+](=O)[O-])c1cccc(O)c1 (configuration not stated),-7,14,i,-0.47,14
Cc1ncc(CN2CCC(CO)(Cc3ccccc3)CC2)s1,.,89*,i,-0.43,28
c1ccc2c(N3CCCCC3)nc(N3CCCCC3)nc2c1,50,68*,i,2.3,7
SMILES,INS promoter inh,Lmaj promast,Autophagy HCS,Insulin prom up,WT yeast gro inh
c1ccc2c(Nc3nc(N4CCOCC4)c4ccccc4n3)cccc2c1,29,88*,i,0.18,85
CC(=O)Nc1ccc(N2N=C(C)C(N=Nc3ccccc3)C2=O)cc1 (configuration not stated),14,-5,i,-0.27,-7
CCOc1nc(-c2ccncc2)nc2ccccc12,2,6,i,.,19
COc1ccc(OCCC(=O)NC2=NCCS2)cc1,-367,-1,i,.,-9
Cc1cccnc1Nc1ncnc(N)c1[N+](=O)[O-],.,0,i,-0.02,6
Oc1cccc(/C=N/Nc2cc(N3CCCC3)nc(N3CCCC3)n2)c1,-18,97*,i,-0.33,37
Cc1ccc(/C=N/Nc2ccnc3cc(Cl)ccc23)c(C)c1,.,100*,i,-1.4,98
CC(Oc1ccc(Cl)cc1Cl)c1nc(-c2ccc(NC(=O)c3cccnc3)cc2)no1 (configuration not stated),-363,95*,i,-9.2,37
CCOC(=O)C1=C(CNCc2ccc(C)cc2)NC(=O)NC1c1cc(C)ccc1C (configuration not stated),13,100*,i,0.02,25
Cc1ccc(N/C=C(\C#N)S(=O)(=O)c2ccccc2)cc1,.,8,i,0.34,-20
C/C(=N\NC(=O)CSCc1ccccc1Cl)c1cc(O)ccc1O,.,41,i,-1,0
COc1ccc(-c2cn3cc(C(=O)NN)ccc3n2)cc1,.,2,i,-0.39,35
Cc1oc(/C=N/NS(=O)(=O)c2ccccc2)cc1Br,-3,63*,i,-0.07,9
COc1ccc2c(c1)CCc1c(C(=O)N3CCCCCC3)noc1-2,-7,3,i,-0.59,-3
COc1ccc2nc(N3C(=O)/C(=C/c4ccc(Cl)cc4)NC3=S)sc2c1,11,60*,+,0.61,-7
CN(C)c1c(F)cc(C(=O)NCc2ccccc2)cc1F,.,.,.,-1.4,.
O=C(CC1CCCCC1)NCc1nc(-c2ccccc2)no1,.,.,.,-0.76,.
CC(=O)Oc1ccc(-c2ccc(C(=O)Nc3cccc(S(=O)(=O)N4CCOCC4)c3)cc2)cc1,.,15,i,-1,-2
CC(=O)Nc1ccc(S(=O)(=O)NCCOc2ccc(Cl)cc2C)cc1,.,0,i,0.48,21
O=c1cc(CN2CCN(C/C=C/c3ccccc3)CC2)c2cc(O)c(-c3ccccc3)cc2o1,-136,80*,i,-0.43,84*
CCC(C)NCCOc1cc(C)cc(C)c1C (configuration not stated),.,22,i,-0.05,8
O=C1CCCc2ccccc2N1Cc1ccc(F)cc1,-43,-1,i,-0.39,-6
CC1=C(C(=O)Nc2ccc(C)cc2C)C(c2ccc(C)o2)NC(=S)N1 (configuration not stated),15,38,i,0.01,-13
Fc1ccc(N2CCN(C(c3cccs3)c3nnnn3CCc3ccccc3)CC2)cc1 (configuration not stated),53,71*,i,.,10
O=C(CSc1cccc[n+]1[O-])Nc1cccc(Oc2ccccc2)c1,.,-4,i,0.06,-16
COc1ccc(CN2C(=O)CCC2(C)C(=O)NC2CCCCCC2)cc1 (configuration not stated),.,-5,i,-0.58,-7
COc1cccc(CNC(=O)CCC2CCCN(c3cc(C)nc(N)n3)C2)c1 (configuration not stated),.,4,i,0.3,-10
CN(c1ncc(C(F)(F)F)cc1Cl)N1C(=O)c2cccc([N+](=O)[O-])c2C1=O,35,-5,i,0.16,0
